Measurements from PubChem BioAssay (Tox21).
Values joined by “and” are separate entries in the source; they are usually repeats but may differ in a detail not shown here. Equal values may be shown once. Inconclusive results are not listed. Entries that show only a call come without a potency. Active and inactive are the calls of the source. Unless noted, calls follow the shape of the dose curve; as a rule, active = well fitted curve in the direction sought with a large enough effect in the repeat runs; inconclusive = weak or mixed curves; inactive = no such curve, though single readings can be large; an effect the other way counts as inactive or inconclusive.

How the values were obtained:
[1] = qHTS assay to identify small molecule antagonists of the glucocorticoid receptor (GR) signaling pathway - cell viability counter screen (AID 720693); also: nearly all actives have a fitted effect of over 55% in size
[2] = qHTS assay for identifying genotoxic compounds that show differential cytotoxicity against isogenic chicken DT40 cell lines with known DNA damage response pathways - wild type cell line (AID 743012); also: nearly all actives have a fitted effect of over 60% in size; also: potency is read from the fitted curve at half-maximal effect
Outline: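 Wild-type DT40 cells (300/well) exposed to compounds for 40 hours at 37 C/5% CO2. Viability read by CellTiter-Glo luminescence after 30 min at room temperature.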

[3] = qHTS assay for identifying genotoxic compounds that show differential cytotoxicity against isogenic chicken DT40 cell lines with known DNA damage response pathways - Rev3 mutant cell line (AID 743014); also: nearly all actives have a fitted effect of over 55% in size; also: potency is read from the fitted curve at half-maximal effect
[4] = qHTS assay for identifying genotoxic compounds that show differential cytotoxicity against isogenic chicken DT40 cell lines with known DNA damage response pathways - Rad54/Ku70 mutant cell line (AID 743015); also: nearly all actives have a fitted effect of over 60% in size; also: potency is read from the fitted curve at half-maximal effect
[5] = qHTS assay to identify small molecule antagonists of the androgen receptor (AR) signaling pathway - cell viability counter screen (AID 743033; also: nearly all actives have a fitted effect of over 45% in size)
[6] = qHTS assay to identify small molecule antagonists of the androgen receptor (AR) signaling pathway using the MDA cell line - cell viability counter screen (AID 743041; also: nearly all actives have a fitted effect of over 45% in size; also: potency is read from the fitted curve at half-maximal effect)
Outline: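 Viability counter screen run alongside the AR antagonist reporter: cells seeded 5 h before compound, R1881 added, 16 h incubation at 37C without CO2, fluorescent CellTiter-Fluor signal quantified.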

[7] = qHTS assay to identify small molecule antagonists of the thyroid receptor (TR) signaling pathway - cell viability counter screen (AID 743064); also: nearly all actives have a fitted effect of over 50% in size; also: potency is read from the fitted curve at half-maximal effect
Outline: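 GH3.TRE-Luc cells, 4 h pre-plating; cpd + T3 1 nM final; 37 °C 23.5 h; CellTiter-Fluor 30 min; fluorescence read.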

[8] = qHTS assay to identify small molecule antagonists of the thyroid receptor (TR) signaling pathway (AID 743065); also: nearly all actives have a fitted effect of over 55% in size; also: potency is read from the fitted curve at half-maximal effect
Outline: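 GH3.TRE-Luc rat pituitary cells carrying two TR response elements driving luciferase were plated for 4 h, given compound plus 1 nM T3 (final), and incubated 23.5 h at 37 C. ONE-Glo luminescence measured reporter inhibition; CellTiter-Fluor fluorescence tracked cytotoxicity.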

[9] = test system: thyroid hormone receptor (rat, GH3 cells); test: qHTS assay to identify small molecule agonists of the thyroid receptor (TR) signaling pathway (AID 743066; calls by dose curve)
[10] = qHTS assay to identify small molecule antagonists of the estrogen receptor alpha (ER-alpha) signaling pathway - cell viability counter screen (AID 743074; calls by dose curve;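 also: HEK293 cells carrying ER-alpha-UAS-bla reporter stimulated with 17beta-estradiol; nearly all actives have a fitted effect of over 45% in size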; also: potency is read from the fitted curve at half-maximal effect)
[11] = qHTS assay to identify small molecule antagonists of the estrogen receptor alpha (ER-alpha) signaling pathway using the BG1 cell line - cell viability counter screen (AID 743081);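 also: compound given together with 17beta-estradiol as the ER stimulus; nearly all actives have a fitted effect of over 45% in size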; also: potency is read from the fitted curve at half-maximal effect
[12] = target: Aromatase (Homo sapiens) (UniProt P11511); test: qHTS assay to identify aromatase inhibitors (AID 743083); also: nearly all actives have a fitted effect of over 55% in size; also: potency is read from the fitted curve at half-maximal effect
[13] = qHTS assay to identify aromatase inhibitors - cell viability counter screen (AID 743084)
[14] = target: Estrogen receptor (Homo sapiens) (UniProt P03372); test: qHTS assay to identify small molecule antagonists of the estrogen receptor alpha (ER-alpha) signaling pathway (AID 743069; active = well fitted curve in the direction sought with a large enough effect in the signal ratio in the repeat runs, not every such curve was filed as active; the % refers to the signal ratio)
Outline: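 Estradiol-stimulated ER-alpha-UAS-bla HEK293 cells, 18 hr compound exposure at 37C. LiveBLAzer B/G substrate, 2 hr RT, fluorescence read.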

[15] = target: Estrogen receptor (Homo sapiens) (UniProt P03372); test: qHTS assay to identify small molecule agonists of the estrogen receptor alpha (ER-alpha) signaling pathway (AID 743075; calls by dose curve;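 also: HEK293 GripTite cells with ER-alpha and UAS-driven beta-lactamase reporter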)
[16] = target: Estrogen receptor (Homo sapiens) (UniProt P03372); test: qHTS assay to identify small molecule agonists of the estrogen receptor alpha (ER-alpha) signaling pathway using the BG1 cell line (AID 743079); conditions: BG1Luc4E2 cells, ERE-luciferase agonist, 22 h; activation: at 70.3 µM (top of the series); also: nearly all actives have a fitted effect of over 20% in size; also: potency is read from the fitted curve at half-maximal effect
[17] = target: Androgen receptor (Homo sapiens) (UniProt P10275); test: qHTS assay to identify small molecule agonists of the androgen receptor (AR) signaling pathway (AID 743036; active = well fitted activation curve with a large enough effect in the signal ratio in the repeat runs, with a control signal flat, not every such curve was filed as active; the % refers to the signal ratio)
Outline: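 AR-bla HEK293 cells, 2,000/well; 4 h preincubation 37C/5% CO2; compound (DMSO) 16 h at 37C; LiveBLAzer B/G FRET substrate 2 h RT; fluorescence intensity read-out.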

[18] = target: Androgen receptor (Homo sapiens) (UniProt P10275); test: qHTS assay to identify small molecule agonists of the androgen receptor (AR) signaling pathway using the MDA cell line (AID 743040; also: nearly all actives have a fitted effect of over 20% in size)
Outline: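 Luminescence from ONE-Glo, read after 30 min at room temperature, reflects MMTV-driven luciferase in MDA-kb2 cells (AR- and GR-responsive). Treatment lasted 16 h at 37C, 0% CO2.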

[19] = target: Androgen receptor (Homo sapiens) (UniProt P10275); test: qHTS assay to identify small molecule antagonists of the androgen receptor (AR) signaling pathway using the MDA cell line (AID 743042; also: nearly all actives have a fitted effect of over 55% in size)
Outline: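 MDA-kb2 cells (human breast carcinoma, stably carrying an MMTV-luciferase reporter responsive to AR and GR) were plated at 3,000 cells/well and preincubated 5 hr at 37C, then given compound plus R1881 agonist for 16 h. ONE-Glo luminescence was read.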

[20] = qHTS assay to identify small molecule antagonists of the estrogen receptor alpha (ER-alpha) signaling pathway using the BG1 cell line (AID 743080; calls by dose curve;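 also: BG1 cells stimulated with 17beta-estradiol alongside compound; nearly all actives have a fitted effect of over 25% in size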; also: potency is read from the fitted curve at half-maximal effect)
Outline: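 Seeding, 24 h rest, compound transfer from DMSO, 17beta-estradiol addition, 21.5 h incubation, CellTiter-Fluor (30 min, 37 C), then ONE-Glo (30 min, room temperature): this sequence was run on BG1-Luc-4E2 reporter cells.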

Aromatase (Homo sapiens), sequence (P11511 whole entry, looked up): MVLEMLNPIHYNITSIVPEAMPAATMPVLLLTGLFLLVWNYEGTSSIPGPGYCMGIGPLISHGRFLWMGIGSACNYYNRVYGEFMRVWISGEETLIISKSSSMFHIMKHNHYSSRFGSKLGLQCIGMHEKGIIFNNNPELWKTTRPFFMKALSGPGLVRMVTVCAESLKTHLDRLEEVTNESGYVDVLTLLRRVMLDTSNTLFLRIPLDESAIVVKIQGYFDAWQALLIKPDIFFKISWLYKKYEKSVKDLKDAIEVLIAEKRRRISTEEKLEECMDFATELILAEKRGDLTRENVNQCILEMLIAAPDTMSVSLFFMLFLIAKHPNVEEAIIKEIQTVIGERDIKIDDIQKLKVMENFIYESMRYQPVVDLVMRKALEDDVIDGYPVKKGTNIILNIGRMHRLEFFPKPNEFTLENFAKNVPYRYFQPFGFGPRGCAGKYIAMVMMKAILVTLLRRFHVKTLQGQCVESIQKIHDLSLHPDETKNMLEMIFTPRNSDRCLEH
Estrogen receptor (Homo sapiens), sequence (P03372 whole entry, looked up): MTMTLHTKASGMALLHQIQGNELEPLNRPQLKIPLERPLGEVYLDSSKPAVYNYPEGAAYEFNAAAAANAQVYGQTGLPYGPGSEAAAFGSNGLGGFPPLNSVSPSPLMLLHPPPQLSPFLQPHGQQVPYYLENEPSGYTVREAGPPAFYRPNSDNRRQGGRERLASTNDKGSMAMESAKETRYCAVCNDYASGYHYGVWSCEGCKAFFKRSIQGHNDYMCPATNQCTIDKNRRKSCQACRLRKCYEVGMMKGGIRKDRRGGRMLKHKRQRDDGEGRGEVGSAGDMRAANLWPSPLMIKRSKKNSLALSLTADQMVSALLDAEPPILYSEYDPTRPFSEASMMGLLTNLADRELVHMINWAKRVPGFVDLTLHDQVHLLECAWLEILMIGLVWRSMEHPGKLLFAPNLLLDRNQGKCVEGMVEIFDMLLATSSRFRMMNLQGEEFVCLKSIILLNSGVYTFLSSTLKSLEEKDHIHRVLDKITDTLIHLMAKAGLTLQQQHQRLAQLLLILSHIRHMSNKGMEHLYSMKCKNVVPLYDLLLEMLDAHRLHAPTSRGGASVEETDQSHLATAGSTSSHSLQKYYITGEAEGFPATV
Androgen receptor (Homo sapiens), sequence (P10275 whole entry, looked up): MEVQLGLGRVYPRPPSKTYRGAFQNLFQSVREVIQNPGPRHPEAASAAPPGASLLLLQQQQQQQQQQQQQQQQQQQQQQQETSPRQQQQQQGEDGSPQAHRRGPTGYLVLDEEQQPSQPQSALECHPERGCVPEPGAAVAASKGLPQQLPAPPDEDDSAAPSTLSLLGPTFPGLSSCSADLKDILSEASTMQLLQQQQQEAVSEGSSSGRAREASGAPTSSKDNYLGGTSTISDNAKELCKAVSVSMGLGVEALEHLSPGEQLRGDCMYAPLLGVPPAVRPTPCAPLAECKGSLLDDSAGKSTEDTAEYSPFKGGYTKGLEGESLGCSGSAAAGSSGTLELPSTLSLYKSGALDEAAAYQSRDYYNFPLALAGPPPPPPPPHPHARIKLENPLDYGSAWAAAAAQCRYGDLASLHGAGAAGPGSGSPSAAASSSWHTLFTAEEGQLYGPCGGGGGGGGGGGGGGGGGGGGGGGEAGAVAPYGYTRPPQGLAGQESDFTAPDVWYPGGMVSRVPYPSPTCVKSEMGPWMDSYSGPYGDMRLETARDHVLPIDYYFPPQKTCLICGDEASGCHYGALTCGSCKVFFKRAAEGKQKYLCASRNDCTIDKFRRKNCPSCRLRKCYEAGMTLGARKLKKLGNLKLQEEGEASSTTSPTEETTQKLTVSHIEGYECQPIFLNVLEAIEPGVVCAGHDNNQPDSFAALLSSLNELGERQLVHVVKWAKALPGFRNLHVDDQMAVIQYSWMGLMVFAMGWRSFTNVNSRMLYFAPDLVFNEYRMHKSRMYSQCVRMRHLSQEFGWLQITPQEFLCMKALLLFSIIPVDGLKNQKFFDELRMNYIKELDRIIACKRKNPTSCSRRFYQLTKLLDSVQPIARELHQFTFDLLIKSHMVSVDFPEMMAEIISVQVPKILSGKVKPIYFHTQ

SMILES | Potency [1] | Potency [2] | Potency [3] | Potency [4] | Potency [5] | Potency [6] | Potency [7] | Potency [8] | outcome [9] | Potency [10] | Potency [11] | Potency [12] | Potency [13] | Potency [14] | Potency [15] | Potency [16] | Potency [17] | Potency [18] | Potency [19] | Potency [20]
CO[C@H]1O[C@H](CO)[C@@H](O)[C@H](O)[C@H]1O | inactive | inactive | inactive | inactive | inactive | inactive | inactive | inactive | inactive | inactive | inactive | inactive | inactive |  |  |  |  |  |  | 
Nc1nccs1 | inactive | inactive | inactive | inactive | inactive | inactive | inactive | inactive | inactive | inactive | inactive | inactive | inactive |  |  |  |  |  |  | 
CCC(C)=O | inactive | inactive | inactive | inactive | inactive | inactive | inactive | inactive | inactive | inactive | inactive |  | inactive |  |  |  |  |  |  | 
Cc1ccccc1N1C(=O)c2cc(S(N)(=O)=O)c(Cl)cc2NC1C (centres undefined) | inactive | inactive | inactive | inactive | inactive | inactive | inactive | inactive | inactive | inactive | inactive | inactive | inactive |  |  |  |  |  |  | 
O=C(O)c1snc(Cl)c1Cl | inactive | 61.1 µM (active) | 61.1 µM (active) | 61.1 µM (active) | inactive | inactive |  |  | inactive | inactive | inactive | inactive | inactive |  |  |  |  |  |  | 
CCCCC(CC)CNCC(CC)CCCC (centres undefined) | inactive | inactive | inactive | inactive | inactive | inactive | inactive | inactive | inactive | inactive | inactive |  |  |  |  |  |  |  |  | 
N#C/C(=C1/SC[C@@H](c2ccc(Cl)cc2Cl)S1)n1ccnc1 | inactive | 21.1 µM (active) and 13.3 µM (active) and 26.6 µM (active) | 26.6 µM (active) and 29.8 µM (active) | 26.6 µM (active) and 23.7 µM (active) and 33.5 µM (active) |  | inactive |  | 21.1 µM (active) and 13.3 µM (active) | inactive | inactive | inactive |  |  |  |  |  |  |  |  | 
O=c1[nH]c2ccc(S(=O)CCN3CCC(Cc4ccc(F)cc4)CC3)cc2o1 (centres undefined) | inactive | 13.7 µM (active) | 4.33 µM (active) | 6.86 µM (active) |  | inactive | inactive |  | inactive | inactive |  | inactive | inactive | inactive | inactive | 12.2 µM (active) |  |  |  | 
Cc1occc1C(=O)Nc1ccc(C(=O)N2CCC(F)(F)/C(=C\C(=O)N3CCC(N4CCCCC4)CC3)c3ccccc32)cc1 | inactive | inactive | inactive |  | inactive | inactive | 17 µM (active) | 19.1 µM (active) | inactive | inactive |  |  | inactive | inactive | inactive |  | inactive | inactive | inactive | 
CCNC(=O)N1CCN(CCCC(c2ccc(F)cc2)c2ccc(F)cc2)CC1 | inactive | 5.31 µM (active) | 7.5 µM (active) | 6.68 µM (active) |  | 26.6 µM (active) | 21.1 µM (active) | 21.1 µM (active) |  | 16.9 µM (active) | 29.8 µM (active) |  |  |  | inactive |  |  |  |  | 
O=C(O)c1cccc(O)c1 | inactive | inactive | inactive | inactive |  | inactive | inactive | inactive | inactive | inactive | inactive | inactive | inactive | inactive | inactive | inactive |  |  |  | inactive
NC(=O)N(O)[C@@H]1C=C[C@H](Oc2cccc(Oc3ccc(F)cc3)c2)C1 | inactive | 54.5 µM (active) | 61.1 µM (active) | 54.5 µM (active) |  | inactive | inactive | 68.6 µM (active) |  | inactive | inactive |  | inactive | inactive | inactive | 13.7 µM (active) |  |  |  | 77 µM (active)
C[N+](C)(C)CCOC(N)=O | inactive | inactive | inactive |  | inactive | inactive | inactive | inactive | inactive | inactive | inactive | inactive | inactive |  |  |  | inactive | inactive | inactive | 
CC(C)(C)C(=O)C(Oc1ccc(Cl)cc1)n1ccnc1 (centres undefined) | inactive | 13.3 µM (active) | 26.6 µM (active) | 21.1 µM (active) |  | inactive |  | inactive | inactive | inactive | inactive | 11.9 µM (active) | inactive | inactive | inactive | inactive |  |  |  | inactive
CC(C)c1nnc2ccc(-c3ocnc3-c3cc(F)ccc3F)cn12 | inactive | 27.3 µM (active) | 21.7 µM (active) | 27.3 µM (active) |  | inactive | inactive | inactive | inactive | inactive | inactive | inactive | inactive |  | inactive |  |  |  |  | 54.5 µM (active)
CCc1c2c(nc3ccc(OC(=O)N4CCC(N5CCCCC5)CC4)cc13)-c1cc3c(c(=O)n1C2)COC(=O)[C@]3(O)CC | inactive | 5.96 µM (active) | 5.96 µM (active) | 4.22 µM (active) |  | inactive |  | 23.7 µM (active) | inactive |  | inactive | inactive |  |  | inactive |  |  |  |  | 11.9 µM (active)
C=CCOC(=O)/C=C\C(=O)OCC=C | inactive | inactive | inactive | inactive |  |  | inactive | inactive | inactive | inactive | inactive | inactive | inactive | inactive | inactive | inactive | inactive | inactive | inactive | inactive
CC#N | inactive | inactive | inactive | inactive |  | inactive | inactive | inactive | inactive | inactive | inactive | inactive | inactive | inactive | inactive | inactive |  |  |  | inactive
